A number with no mark means an inactive call. Inconclusive results are not listed. Activity calls are given as the source filed them. Unless noted, calls follow the shape of the dose curve; as a rule, active = well fitted curve in the direction sought with a large enough effect in the repeat runs; inconclusive = weak or mixed curves; inactive = no such curve, though single readings can be large; an effect the other way counts as inactive or inconclusive.

A short description of assay [1]: qHTS assay to identify small molecule agonists of the estrogen related receptor (ERR) signaling pathway from Tox21 library (AID 1224849; calls by dose curve; also: nearly all actives have a fitted effect of over 15% in size). Conditions: ERR reporter cell line, ONE-Glo luciferase, 18 h; at 92.4 µM (top of the series) unless noted. The procedure, abridged: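 ERR reporter cell line (NTP) seeded, rested 6 h at 37 C/5% CO2, then pinned with Tox21 compounds in DMSO. After 18 h at 37 C, ONE-Glo luciferase luminescence was read following 30 min at room temperature.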
On the technique in general: Quantitative high-throughput screening tests each substance at several concentrations.

Assay [2] in a line: qHTS RealTime-Glo MT Cell Viability Assay in HepG2 cells - 24 hour (AID 1224867). Also: nearly all actives have a fitted effect of over 50% in size. Put shortly: (§1)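 Luminescence read-out: viable HepG2 cells reduce a prosubstrate to a NanoLuc substrate, giving a signal proportional to live cell number. Reads taken at 0, 8, 16, 24, 32 and 40 h of compound exposure at 37 C.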
Assay [3] is described as follows: qHTS RealTime-Glo MT Cell Viability Assay in HEK293 cells - 32 hour (AID 1224868). Also: top concentration of the series differs between compounds; nearly all actives have a fitted effect of over 50% in size. The procedure, abridged: (§2)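 Nonlytic real-time viability readout: viable cells convert prosubstrate to NanoLuc substrate, giving luminescence proportional to live cell number. HEK293, 600 cells/well, compound added after 5 h, continuous culture at 37 C.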
Assay [4] can be described thus: A CellTox Green Cytotoxicity Assay to monitor cytotoxicity in HEK293 cells - 0 hour (AID 1224869). Also: nearly all actives have a fitted effect of over 50% in size. Put shortly: (§3)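 HEK293 cells premixed with CellTox Green dye were seeded at 600 cells/well and left 5 h at 37 C/5% CO2 before pin transfer of 23 nL compound in DMSO. Fluorescence from dye bound to dead-cell DNA was read during 40 h treatment.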
Assay [5] is described as follows: A CellTox Green Cytotoxicity Assay to monitor cytotoxicity in HEK293 cells - 40 hour (AID 1224871). Also: nearly all actives have a fitted effect of over 45% in size. Put shortly: as §3
A short description of assay [6]: qHTS RealTime-Glo MT Cell Viability Assay in HEK293 cells - 16 hour (AID 1224872). Also: top concentration of the series differs between compounds; nearly all actives have a fitted effect of over 50% in size. The procedure, abridged:
as §2

The nature of assay [7]: qHTS RealTime-Glo MT Cell Viability Assay in HepG2 cells - 8 hour (AID 1224873). Also: nearly all actives have a fitted effect of over 55% in size. Put shortly: (§4)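 HepG2 cells mixed with RealTime-Glo MT reagents (NanoLuc plus cell-permeant prosubstrate) were seeded at 600 cells/well, incubated 5 h at 37 C/5% CO2, then pinned with compounds in DMSO; nonlytic luminescence tracked viability during 40 h treatment.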
Assay [8] is described as follows: qHTS RealTime-Glo MT Cell Viability Assay in HEK293 cells - 40 hour (AID 1224874). Also: nearly all actives have a fitted effect of over 50% in size. The settings on record: RealTime-Glo luminescence; max response: active compounds read low. Put shortly:
(§5)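 HEK293 cells mixed with RealTime-Glo reagents (NanoLuc plus cell-permeant prosubstrate) at 600 cells/well, preincubated 5 h at 37 C/5% CO2, then given 23 nL compound in DMSO. Nonlytic luminescence from viable cells was read at 0, 8, 16, 24, 32 and 40 h.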

A short description of assay [9]: A CellTox Green Cytotoxicity Assay to monitor cytotoxicity in HepG2 cells - 16 hour (AID 1224876). Also: nearly all actives have a fitted effect of over 45% in size. Put shortly:
(§6)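 HepG2 cells were seeded together with the CellTox Green dye at 600 cells/well, left 5 h at 37 C/5% CO2, then given compounds in DMSO. Fluorescence from dye bound to dead-cell DNA was read repeatedly over 40 h of treatment at 37 C.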

A short description of assay [10]: qHTS RealTime-Glo MT Cell Viability Assay in HepG2 cells - 32 hour (AID 1224877). Also: nearly all actives have a fitted effect of over 55% in size. Put shortly:
as §1

A short description of assay [11]: A CellTox Green Cytotoxicity Assay to monitor cytotoxicity in HepG2 cells - 24 hour (AID 1224878). Also: nearly all actives have a fitted effect of over 45% in size. The procedure, abridged:
as §6

Assay [12] in a line: A CellTox Green Cytotoxicity Assay to monitor cytotoxicity in HepG2 cells - 40 hour (AID 1224879). Also: nearly all actives have a fitted effect of over 40% in size. Also: potency is read from the fitted curve at half-maximal effect. Put shortly: as §6
The nature of assay [13]: qHTS RealTime-Glo MT Cell Viability Assay in HEK293 cells - 0 hour (AID 1224880). Also: top concentration of the series differs between compounds; nearly all actives have a fitted effect of over 45% in size. The procedure, abridged: as §5
Assay [14] in a line: A CellTox Green Cytotoxicity Assay to monitor cytotoxicity in HEK293 cells - 32 hour (AID 1224881). Also: nearly all actives have a fitted effect of over 40% in size. The procedure, abridged:
as §3

Assay [15] is described as follows: A CellTox Green Cytotoxicity Assay to monitor cytotoxicity in HepG2 cells - 0 hour (AID 1224882). Also: nearly all actives have a fitted effect of over 35% in size. The procedure, abridged: as §6
Assay [16] in a line: A CellTox Green Cytotoxicity Assay to monitor cytotoxicity in HepG2 cells - 32 hour (AID 1224883). Also: nearly all actives have a fitted effect of over 50% in size. The procedure, abridged:
as §6

Assay [17] in a line: A CellTox Green Cytotoxicity Assay to monitor cytotoxicity in HEK293 cells - 8 hour (AID 1224884). Also: nearly all actives have a fitted effect of over 35% in size. The procedure, abridged: as §3
Assay [18] is described as follows: qHTS RealTime-Glo MT Cell Viability Assay in HepG2 cells - 16 hour (AID 1224885). Also: nearly all actives have a fitted effect of over 50% in size. Put shortly: as §1
A short description of assay [19]: qHTS RealTime-Glo MT Cell Viability Assay in HepG2 cells - 40 hour (AID 1224870). Also: nearly all actives have a fitted effect of over 50% in size. Put shortly: as §4
The nature of assay [20]: A CellTox Green Cytotoxicity Assay to monitor cytotoxicity in HEK293 cells - 24 hour (AID 1224875). Also: nearly all actives have a fitted effect of over 45% in size. Put shortly:
as §3
% is scaled to controls: 0 for no effect and ±100 for the full control effect.

Consider `CC1CCc2c(N3CCC(O)CC3)c(F)cc3c(=O)c(C(=O)O)cn1c23` (stereo unspecified), for which, in [1], the activity change, positive = activation is -17.9% [at 42.5 µM]. Moreover, the molecule was called inactive in assay [2], in [7], in assay [10] and in assay [18]. Besides, the Potency entry in [3], in [4], in [5], in [6], in assay [9] and in assay [11] was “inactive” in each case. The Potency entry in [12], in assay [13], in [14], in assay [15], in [16] and in assay [17] was “inactive” throughout. In [8], the max response is -0.0801%.

`CCCCCCCCCCCCCBr`: the activity change, positive = activation in [1] is 3.01%. For the same molecule, the Potency result in assay [4], in assay [20], in assay [9], in [11], in assay [12] and in assay [14] was “inactive” each time. Also, the Potency entry in assay [16] and in assay [17] was “inactive” in each case. The molecule was classed as inactive in [19], in assay [7], in assay [10] and in [18].

On to `CC/C=C\CCOC(=O)c1ccccc1O`, for which, in assay [1], the activity change, positive = activation was 2.25%. In addition, the outcome in assay [2], in assay [19], in assay [7], in assay [10] and in assay [18] was inactive. Further, the Potency result in assay [3], in assay [4], in assay [5], in assay [6], in assay [20] and in assay [13] was “inactive” each time. Also, the Potency entry in assay [14], in assay [15] and in assay [17] was “inactive” in each case. The max response in assay [8] was 19.1%. In addition, the Potency in [12] is 21.9 µM (active).

Take `CCCC(CC)c1ccccc1` (stereo unspecified): the call in [2], in assay [19], in [7], in assay [10] and in assay [18] was inactive. Further, the Potency result in assay [3], in assay [4], in [5], in assay [6], in assay [20] and in assay [9] was “inactive” throughout. The Potency result in [11], in assay [12], in assay [13], in [14], in assay [15] and in assay [16] was “inactive” in each case. For the same molecule, in assay [17], the Potency entry was “inactive”. The max response in assay [8] was 11.4%.

As for `CCC(C(=O)OCCN1CCOC(c2ccccc2)C1C)c1ccccc1` (stereo unspecified), the activity change, positive = activation in assay [1] was -23.3% [at 42.5 µM]. For the same molecule, the call in [2], in assay [19], in assay [7], in assay [10] and in assay [18] was inactive. In addition, the Potency entry in assay [4], in [5], in [9], in [11], in assay [12] and in assay [13] was “inactive” in each case. For the same molecule, the Potency result in assay [14], in [15], in [16] and in assay [17] was “inactive” in each case.

For the molecule `c1ccc2cnccc2c1`, in [1], the activity change, positive = activation was 7.4%. Also, the outcome in assay [2], in [19], in assay [7], in [10] and in assay [18] was inactive. The Potency result in assay [3], in assay [4], in assay [5], in [6], in assay [20] and in [9] was “inactive” in each case. The Potency result in assay [11], in assay [12], in assay [13], in assay [14], in [15] and in [16] was “inactive” throughout. In addition, in [17], the Potency entry was “inactive”. For the same molecule, in [8], the max response is 9.26%.

In the case of `C=C(C)c1cccc(C(C)(C)N=C=O)c1`, the molecule was called inactive in [2], in assay [19], in assay [7], in assay [10] and in assay [18]. Besides, the Potency entry in [3], in assay [4], in assay [5], in assay [6], in assay [20] and in assay [9] was “inactive” each time. Also, the Potency result in assay [11], in [12], in assay [13], in assay [14], in assay [15] and in [16] was “inactive” in each case. Further, in [17], the Potency entry was “inactive”. Also, the max response in [8] is 3.52%.

For `CCCCCC(C)O` (stereo unspecified), the result in assay [2], in assay [19], in [7], in assay [10] and in assay [18] was inactive. For the same molecule, the Potency result in [3], in assay [4], in [5], in [6], in assay [20] and in assay [9] was “inactive” each time. Moreover, the Potency entry in [11], in [12], in assay [13], in [14], in assay [15] and in assay [16] was “inactive” throughout. In assay [17], the Potency result is “inactive”. Moreover, the max response in [8] is 6.06%.

For the molecule `Cn1nnc2c(C(N)=O)ncn2c1=O`, the activity change, positive = activation in [1] is -0.988% [at 42.5 µM]. Further, the Potency result in [3], in [4], in [5], in assay [6], in [20] and in assay [9] was “inactive” throughout. For the same molecule, the Potency result in [11], in assay [12], in [13], in assay [14], in assay [16] and in assay [17] was “inactive” each time. In addition, the molecule was classed as inactive in assay [19], in assay [7], in assay [10] and in assay [18]. In addition, the max response in assay [8] is 3.79%.

For `c1ccc(-c2nn[nH]n2)cc1`, the activity change, positive = activation in assay [1] was 8.29%. Moreover, the call in assay [2], in [19], in assay [7], in [10] and in assay [18] was inactive. Moreover, the Potency result in assay [3], in assay [4], in [5], in assay [6], in [11] and in assay [12] was “inactive” each time. Further, the Potency entry in assay [13], in assay [14], in assay [15], in [16] and in assay [17] was “inactive” throughout. In assay [8], the max response is 6%.

For `CC(C)(CO)C(O)C(=O)NCCCO` (stereo unspecified), in assay [1], the activity change, positive = activation is 0.356%. For the same molecule, the result in [2], in assay [19], in assay [7], in [10] and in assay [18] was inactive. Besides, the Potency entry in [3], in [4], in assay [5], in assay [6], in [20] and in assay [11] was “inactive” in each case. Also, the Potency entry in [12], in assay [13], in assay [14], in [16] and in assay [17] was “inactive” each time. Further, in assay [8], the max response is 2.36%.

As to `CC1c2ccccc2CN1NC(=O)c1ccc(Cl)c(S(N)(=O)=O)c1` (stereo unspecified), the activity change, positive = activation in [1] was 3.24% [at 42.5 µM]. The call in assay [2], in assay [19], in assay [7], in assay [10] and in assay [18] was inactive. The Potency result in assay [3], in [4], in assay [6], in assay [20], in assay [9] and in [11] was “inactive” throughout. Besides, the Potency entry in assay [12], in [13], in assay [14], in assay [15], in [16] and in assay [17] was “inactive” each time. The max response in assay [8] was -0.0255%.

For the molecule `O=C(CCCCC(=O)Nc1c(I)cc(I)c(C(=O)O)c1I)Nc1c(I)cc(I)c(C(=O)O)c1I`, the activity change, positive = activation in assay [1] is -37% [at 42.5 µM]. Also, the molecule was classed as inactive in assay [2], in assay [19], in assay [7], in [10] and in assay [18]. In addition, the Potency entry in [3], in [4], in [5], in [6], in [9] and in [11] was “inactive” throughout. For the same molecule, the Potency result in assay [12], in assay [13], in assay [14], in assay [15], in assay [16] and in assay [17] was “inactive” throughout. For the same molecule, in assay [8], the max response is -12.6%.

Turning to `CC1=C(C(=O)O)N2C(=O)[C@@H](NC(=O)[C@H](N)c3ccccc3)[C@H]2SC1`, the activity change, positive = activation in assay [1] is 5.12% [at 42.5 µM]. Further, the call in assay [2], in assay [19], in [7], in assay [10] and in assay [18] was inactive. Moreover, the Potency result in [3], in assay [4], in [6], in assay [9], in assay [11] and in assay [12] was “inactive” in each case. Besides, the Potency entry in assay [13], in assay [14], in [15], in [16] and in assay [17] was “inactive” in each case. Also, the max response in assay [8] is 0.975%.

Values taken from PubChem BioAssay (Tox21).
